Screening data deposited in PubChem BioAssay by several laboratories.
The entries come from a sample that favours hits as a whole.
RmlC RmlD mix = mixture blocks RmlC and RmlD coupled enzyme activity; RmlC/RmlD coupled enzyme inhibition, 384-well mixture HTS; hit rate 0.39% among 110,000; AID 1532; inhibition, % at 5.5 µM; in the data active means inhibition above about 30%, passing the limit was not always enough
HIV RNase H inh = inhibitors of HIV-1 reverse transcriptase RNase H | P04585 | RT-RNase H RNA/DNA duplex cleavage, fluorescence | inhibition, % at 10 µM | hit rate 1.9% among 65,000; in the data active means inhibition above about 50%
RmlCD artifact = shows fluorescent artifact in RmlC/RmlD assay, dose-response counter-screen; shares compounds with RmlC RmlD mix; RmlC/RmlD assay fluorescence artifact counter-screen; calls only; hit rate 96% among 360; AID 1696; call rule not given here;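 further: compound alone with no enzyme and no substrates present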
Of the large screens only hits and unclear results are named; the others gave an inactive call (follow-up assays come after a bar, where shown).

COCC(=O)Nc1ccc(-c2cn3cccnc3n2)cc1	RmlC RmlD mix 96 | RmlCD artifact active
CCOC(=O)c1sc(Nc2nc3c(OC)cccc3s2)nc1C	RmlC RmlD mix 79 | RmlCD artifact active
Cc1ccc(-c2c(=O)n(OCc3ccccn3)c3ccccc3[n+]2[O-])cc1	none (no result: HIV RNase H inh)
Cc1ccc(NC(=O)c2cc([N+](=O)[O-])ccc2NCc2cccnc2)cc1	none (no result: HIV RNase H inh)
O=C(c1cccc(Cl)c1)N1CCN(Cc2ccccc2F)CC1	none
C#CCn1c(S(=O)(=O)Cc2ccc(OC)cc2)nc(-c2ccccc2)c1-c1ccccc1	none (no result: HIV RNase H inh)
O=C(OCCN1C(=O)c2ccccc2C1=O)c1cccc(OC(F)F)c1	none
Nc1ccc2nc(-c3ccc(N)c(Cl)c3)[nH]c2c1	RmlC RmlD mix 40 (no result: HIV RNase H inh) | RmlCD artifact active
CC(=O)c1c(C)oc2ccc(NS(=O)(=O)c3ccc(O)c(C(=O)O)c3)cc12	none
O=C(CN1CCN(C(=O)N2CCCCC2)CC1)Nc1ccc(F)cc1	none
Cc1ccc2nc(-c3cccc(S(=O)(=O)N(C)C)c3)cn2c1	none
Cc1ccc2nc(-c3ccc(NC(=S)NCCC(C)C)cc3)sc2c1	RmlC RmlD mix 130 (no result: HIV RNase H inh) | RmlCD artifact active
COC(=O)Cc1c(C)c2ccc(OCc3nn[nH]n3)cc2oc1=O	none (no result: HIV RNase H inh)
Cc1oc(-c2ccc(F)cc2)cc1-c1nn2c(-c3ccco3)nnc2s1	none (no result: RmlC RmlD mix)
C=CCc1cccc2cc(C(=O)N(CC)CC)c(=O)oc12	none
N#CC1=C2SCN(c3ccccc3)CN2C(=O)CC1c1c(Cl)cccc1Cl (centres undefined)	none
COc1cc2c(c(OC)c1CC=C(C)C)C[C@H](c1ccc(O)cc1O)CO2	none (no result: HIV RNase H inh)
COc1ccc2cc(-c3nc4ccccc4n3C)c(=O)oc2c1	RmlC RmlD mix 31 (no result: HIV RNase H inh) | RmlCD artifact active
COc1cc2c(cc1OC)-c1cc(OCc3cccnc3)nc(=O)n1CC2	RmlC RmlD mix 115 | RmlCD artifact active
CCOC(=O)N1CCN(c2cc3[nH]c(=S)[nH]c3cc2F)CC1	HIV RNase H inh 61
CC(C)Cn1c(-c2ccc(C#N)cc2)nc2c1c(=O)[nH]c(=O)n2CC(C)C	RmlC RmlD mix 32 (no result: HIV RNase H inh) | RmlCD artifact active
CCOc1cc(-c2c(C#N)c(N)nc3c2CCCC3C)ccc1O (centres undefined)	none
CN(C)C(=O)COC(=O)c1cc(Cl)cc(Cl)c1N	RmlC RmlD mix 36 (no result: HIV RNase H inh) | RmlCD artifact active
CCOC(=O)N1CC=C2C(C#N)=C(N)C(C#N)(C#N)[C@H](c3ccc(OCC)c(OCC)c3)[C@H]2C1	none
COc1ccc2cc3cc(C(=O)NCc4ccccn4)oc3nc2c1	none (no result: RmlC RmlD mix)
CCCCn1c(=O)[nH]c(=O)c2c1nc(-c1ccc(C#N)cc1)n2C1CCCC1	none (no result: RmlC RmlD mix)
CN(C)c1cccc(C(=O)OCc2cc(=O)oc3cc(O)ccc23)c1	none (no result: HIV RNase H inh)
CNC(=O)COC(=O)c1cc(-c2ccco2)nc2ccccc12	none (no result: RmlC RmlD mix, HIV RNase H inh) | RmlCD artifact active
COc1ccc(-c2c(NC(=O)c3ccco3)n(C)c3ccccc3c2=O)cc1	none (no result: HIV RNase H inh)
COc1cc(OC)c(OC)cc1CNCCNC(=O)c1nonc1N	none
O=C(NCC1CCCO1)c1coc2nc3ccccc3nc12 (centres undefined)	none
CCc1cc(=O)oc2c(C)c(O)c(CN(C)C)cc12	RmlC RmlD mix 82 | RmlCD artifact active
CCOc1ccc(NC(=O)c2cc3cc4ccc(OC)cc4nc3o2)cc1	RmlC RmlD mix 105 (no result: HIV RNase H inh) | RmlCD artifact active
CN1CCN(CCCNC(=O)c2ccc3c(c2)N(Cc2ccccc2)CCS3)CC1	RmlC RmlD mix 38 | RmlCD artifact active
CC1(C)CC(=O)C(C(=S)Nc2ccccc2)=C(NCCN2CCOCC2)C1	none (no result: HIV RNase H inh)
CCOC(=O)c1c(C)n(-c2ccc(C)cc2)c2c(C(C(C)=O)C(=O)O)c(Br)c(O)c(O)c12 (centres undefined)	none (no result: HIV RNase H inh)
Nc1cc(C(=O)OCC(=O)NCc2ccco2)ccc1Cl	none
COc1cc2[nH]c(=O)n(CCCCCC(=O)N3CCN(c4ccccc4)CC3)c(=O)c2cc1OC	none (no result: HIV RNase H inh)
COC(=O)c1ccc(OCC(=O)Nc2nn(-c3ccccc3)nc2C(N)=O)cc1	none
C/C=C/Cn1c(SCCCc2ccccc2)nc2c1c(=O)[nH]c(=O)n2C	none
O=C(COC(=O)c1cc(-c2ccco2)nc2ccccc12)NCc1ccccc1	none (no result: HIV RNase H inh)
COc1cc2cc(CN(Cc3ccc4c(c3)OCO4)C(=O)c3ccco3)c(=O)[nH]c2cc1OC	RmlC RmlD mix 46 (no result: HIV RNase H inh) | RmlCD artifact active
O=C(Nc1ccccc1)C1=C[C@H](C2CC2)C[C@H](OCCCCO)O1	none (no result: HIV RNase H inh)
N#CC1=C2SCN(c3ccccc3)CN2C(=O)CC1c1cccs1 (centres undefined)	none
Cc1cccc(NC(=O)c2sc3nc(-c4ccccc4)cn3c2C)n1	none
CCOCC(=O)Nc1cc(-c2cn3cccnc3n2)ccc1C	RmlC RmlD mix 107 | RmlCD artifact active
COc1ccc(C2C=C(c3ccccc3)Nc3nnnn32)cc1 (centres undefined)	none
Cn1c(=O)c2c(nc(SCC(=O)Nc3ccc(N4CCOCC4)c(Cl)c3)n2C)n(C)c1=O	none (no result: RmlC RmlD mix)
O=C(Nc1cccnc1)c1coc(=O)c2ccccc12	RmlC RmlD mix 61 | RmlCD artifact active
Cc1oc(C(=O)O)cc1CSCc1cc(C(=O)O)c(C)o1	HIV RNase H inh 51
CCOC(=O)CS(=O)(=O)c1nc(-c2ccccc2)cc(C(F)(F)F)n1	none
CC(=O)Nc1nnc(S(N)(=O)=O)s1	none
CCOCC(=O)Nc1c(C(=O)Nc2ccc(OC)cc2OC)oc2ccccc12	none
Cc1nc2cc(C(=O)N3CCC4(CC3)OCCO4)ccc2n1-c1cccc(F)c1	none
CCOc1ccc(C(=O)NCc2ccccn2)cc1	none
O=C1C2ON(c3ccccc3)C(c3cccnc3)C2C(=O)N1c1ccccc1 (centres undefined)	none
COC(CNC(=O)c1coc2nc3ccccc3nc12)OC	none (no result: RmlC RmlD mix, HIV RNase H inh) | RmlCD artifact inactive
O=S(=O)(c1ccccc1Cl)N1CCC(O)(c2ccc3c(c2)OCO3)CC1	none (no result: RmlC RmlD mix)
Cn1c(/C=N/c2nc3ccccc3[nH]2)nc2ccccc21	none
Cc1ccc(-c2nc3ncccc3o2)cc1NC(=O)COc1ccccc1	none (no result: HIV RNase H inh)
O=C(Nc1cccnc1)c1ccccc1O	none (no result: HIV RNase H inh)
Nc1nc(-c2cccc(NS(=O)(=O)c3ccccc3)c2)cs1	none
Cc1cc(/C=C(\C#N)C(=O)OCC(=O)NC(=O)NC(C)(C)C)c(C)n1CCC(C)C	none (no result: HIV RNase H inh)
Cc1ccc(-c2nnn(CC(=O)Nc3ccc(S(=O)(=O)N4CCC(C)CC4)cc3)n2)cc1	none
COc1ccc2oc(=O)c(-c3nc4ccccc4o3)cc2c1	none (no result: HIV RNase H inh)
Cc1nn(C(=O)c2ccco2)c(C)c1CN1C(=O)c2ccccc2C1=O	none
C=CCNC(=O)NC(=O)COC(=O)/C(C#N)=C/c1cc(C)n(CCC(C)C)c1C	RmlC RmlD mix 30 (no result: HIV RNase H inh) | RmlCD artifact active
CCc1ccc(-c2cc(C(F)(F)F)n3nc(C(=O)Nc4cnn(Cc5ccccc5C)c4)cc3n2)s1	RmlC RmlD mix active (no result: HIV RNase H inh) | RmlCD artifact active
Nc1nc(N)c2nc(-c3ccccc3)c(N)nc2n1	RmlC RmlD mix 119 | RmlCD artifact active
CCC1CCc2c(sc(N)c2C(N)=O)C1 (centres undefined)	none (no result: HIV RNase H inh)
CC(=O)NC(CC(C)C)C(=O)NC(=O)NCc1ccccc1 (centres undefined)	none
CCOC(=O)c1cc2c(=O)n3cccc(C)c3nc2n(Cc2ccco2)c1=NC(=O)c1ccccc1	RmlC RmlD mix 36 (no result: HIV RNase H inh) | RmlCD artifact active
C=CCN(C(=O)COc1ccccc1)c1nnc(-c2ccncc2)s1	RmlC RmlD mix 154 (no result: HIV RNase H inh) | RmlCD artifact active
Nc1c(C(=O)NCCN2CCOCC2)c2nc3ccccc3nc2n1Cc1ccco1	RmlC RmlD mix 37 | RmlCD artifact active
COc1ccc2cc3cc(C(=O)NCC4CCCO4)oc3nc2c1 (centres undefined)	RmlC RmlD mix 105 | RmlCD artifact active
